From PubChem
aSyn UTR act – Activators working through SNCA 5'UTR binding (MLPCN); alpha-synuclein 5'UTR reporter, activators screen; activity score, % (tested at 7.5 µM), hits read low; 300,000 compounds, 7.1% hits; AID 1814; in the data active = activity score below about -60%
Starred values were filed as active, the others as inactive. Not all results are given here.

SMILES	aSyn UTR act
CN1CCCC1CCNc1ccc2sc3ccccc3c(=O)c2c1 (stereo not drawn)	-114.0*
Clc1nc2ccccc2cc1-c1nnn(-c2ccccc2Br)n1	-127.9*
CCCn1c(NCc2cc(OC)ccc2OC)nc2ccccc21	-97.5*
CC(=O)c1cccc(NC(=S)NC(=O)c2ccc(Cl)cc2)c1	-130.8*
O=C(CN1C(=O)S/C(=C\c2ccc(O)cc2)C1=O)c1ccccc1	-156.5*
CSc1ccccc1C(=O)Nc1nc2ccccc2c(=O)[nH]1	-122.3*
CCOc1ccc(-c2cc(CCCC(=O)NCc3ccc(C)cc3)no2)cc1	80.7
c1ccc(CSc2ccc(-c3cccs3)nn2)cc1	-107.5*
O=C(Cc1ccccc1F)Nc1ccc(SC(F)F)cc1	-136.9*
Cc1ccc(NN=C2c3ccccc3-c3ccccc32)cc1	-211.8*
C/C(=N/Nc1ccc([N+](=O)[O-])cc1)c1ccc(C)cc1C	-89.1*
O=C(Nc1ccc(C(F)(F)F)cc1)c1ccc2ncsc2c1	-167.3*
Cc1cccc(-n2ncc3c(Nc4ccc(F)cc4)ncnc32)c1	-107.8*
Fc1ccc(-c2csc(-c3ccccn3)n2)cc1F	-112.3*
Cc1ccc(-n2nnnc2CNC(=O)c2ccc([N+](=O)[O-])o2)cc1C	-98.1*
CCOc1ccc(C(=O)COC(=O)Cc2n[nH]c(=O)c3ccccc23)cc1	-87.2*
Fc1ccc(-c2nnc(SCc3cccnc3)o2)cc1	-75.8*
COc1ccccc1/C=C/C1(C(=O)NC2CCCC2)CC(=O)N1c1ccccc1 (stereo not drawn)	-138.4*
CC(C)c1ccc(Nc2ncccc2C(=O)O)cc1	-100.7*
C[C@H]1O[C@@H](O[C@H]2[C@@H](O)C[C@H](O[C@H]3[C@@H](O)C[C@H](O[C@H]4CC[C@@]5(C)[C@H](CC[C@@H]6[C@@H]5C[C@@H](O)[C@]5(C)[C@@H](C7=CC(=O)OC7)CC[C@]65O)C4)O[C@@H]3C)O[C@@H]2C)C[C@H](O)[C@@H]1O	112.5
CC1Oc2ccccc2C=C1/C=N/NC(=O)c1ccccc1O (stereo not drawn)	-130.8*
Cc1ccnc(NC(=O)C2CCN(S(=O)(=O)c3ccc(C)c(C)c3)CC2)c1	-80.9*
CN1CCN(c2nc(Nc3cccc(C(F)(F)F)c3)nc(N3CCOCC3)n2)CC1	-69.3*
COc1cc(C=O)ccc1OCCOc1ccccc1[N+](=O)[O-]	-102.6*
O=[N+]([O-])c1ccc(O)c(/C=N/Nc2ncnc3c2cnn3-c2ccccc2)c1	66.3
SMILES	aSyn UTR act
COc1cc(OC)cc(-c2nc(-c3ccccc3)no2)c1	-139.7*
CCn1nc(C)c(/C=N/NC(=O)c2ccoc2C)c1C	-111.6*
CCOC(=O)Cn1ncc(-c2ccccc2)c1N	-128.9*
CC1CCc2nc(NC(=O)Cc3cccs3)sc2C1 (stereo not drawn)	-160.1*
CC(=O)N1CCN(c2nc3ccc(Br)cc3s2)CC1	-157.6*
O=C(NCCc1ccccc1)c1ccc(Cl)nc1	-169.5*
COc1cc2c(cc1OC)-c1cc(NC3CCCCCCC3)nc(=O)n1CC2	70.0
O=C(/C=C/Nc1ccccc1O)c1ccco1	-86.5*
CN(Cc1cccs1)C(=O)CCCc1c[nH]c2ccccc12	-132.6*
CCOc1cc(/C=N/O)ccc1OCc1ccc(C)cc1	-68.0*
c1cnc(SCCOc2cccc3ccccc23)nc1	-186.2*
O=C(O)c1cccc(N/N=C/c2cn(-c3ccccc3)nc2-c2cccs2)c1	-68.5*
O=C(Nc1ccc2c(c1)oc1ccccc12)c1ccncc1	-207.4*
O=c1c2c(nc3cc(-c4ccc(Br)cc4)[nH]n13)CCCC2	-94.5*
O=C(Nc1ccc2c(c1)OCCO2)C(=O)NC1CC1	-74.2*
S=c1nc(COc2ccccc2)[nH]c2ccccc12	-111.9*
O=C(Nc1nnc(-c2ccccc2)o1)NC1CCCCC1	-80.2*
CCOC(=O)c1c(C)[nH]c(N=Nc2cccc(C)c2)c1C	-211.2*
Brc1ccc(-c2nnc(-c3cccnc3)o2)cc1	-143.8*
Cc1c(C(=O)Nc2ccccn2)sc2nc3n(c(=O)c12)CCC3	-86.4*
O=C(CSc1ccccn1)c1ccc2c(c1)OCO2	-149.1*
CCOc1ccc2nc3sc(C(=O)N4CCN(C)CC4)c(N)c3cc2c1	-80.3*
Cc1cc(NC(=O)/C=C/c2ccccc2Cl)no1	-248.6*
NNc1nc(-c2ccccc2Cl)nc2sc3c(c12)CCCC3	-200.0*
COc1ccc(CN2C(=O)CS/C2=N/N=C/c2ccccc2)cc1	-64.0*
SMILES	aSyn UTR act
O=C(CSCc1ccc(F)cc1)N1CCN(c2ccccc2)CC1	-66.4*
Cc1ccc2nc(SCC(=O)c3ccccc3)nc(=O)n2c1	-111.8*
Nc1nc(CCOc2ccc(F)cc2)cs1	-111.5*
O=C(NCc1csc(-c2cccs2)n1)c1ccsc1	-112.0*
O=C(/C=C/c1cccs1)Nc1nc(-c2ccccc2)cs1	-246.3*
c1ccc(CSc2nnc(-c3ccco3)n2Cc2ccco2)cc1	-106.8*
CC(C)N1C(=O)/C(=C/c2nc3ccccc3c(=O)n2-c2ccccc2)c2ccccc21	-66.5*
Cc1ccc(OCC(=O)Nc2ccc(-c3nc4ncccc4o3)cc2)c(C)c1	-102.1*
Cc1ccc(O)c(-n2nc3ccccc3n2)c1	-134.3*
COc1ccccc1C(=O)NNC(=O)c1ccccc1F	-96.8*
Cc1ccc(SCC(=O)Nc2nccs2)cc1	-107.3*
Cc1ccc(CNc2nc(C)cs2)cc1	-112.1*
CCn1c(O)c(C=NC2CCCC(C)C2C)sc1=S (stereo not drawn)	-133.3*
Cc1ccccc1C(=O)Nn1cnc2ccccc2c1=O	-78.9*
O=c1c2ccccc2cnn1CCOc1cccc(Br)c1	-152.6*
CCCn1cnc2cc(NCc3ccc(Br)cc3)ccc21	-93.1*
O=C(CCl)N(c1ccccc1)C1CCCCC1	110.0
CCCCCOc1ccc(CN2CCOCC2)cc1Cl	-154.2*
COc1cc(C(=O)Nc2ccc3c(c2)CCN3C(C)=O)cc(OC)c1OC	96.9
COc1ccc2c(c1OC)C(=O)N1c3ccccc3COC21 (stereo not drawn)	-139.9*
CCN1C(=O)/C(=C\N2CCCCCC2)SC1=S	-112.0*
ClC(=C\c1ccccc1)/C=N/N1CCN(c2ccccn2)CC1	-222.4*
CCOc1ccc(C(=O)Nc2cc(C)ccn2)cc1	65.5
CCOC(=O)c1sc(=NC(=O)CCSc2ccccc2)n(C)c1C	-146.3*
COc1ccnc(N=CNOCc2ccc(C)cc2)c1C#N	-100.0*
SMILES	aSyn UTR act
CCC(=O)Nc1ccc(-c2ccc(N3CCN(C)CC3)nn2)cc1	-72.5*
C(=N\N=C\c1ccccc1)/c1ccccc1	-95.7*
O=C(CSc1nncs1)NC(=O)Nc1ccc2c(c1)OCCO2	-133.6*
O=C(COC(=O)/C=C/c1cccs1)Nc1nc(-c2cccc(Br)c2)cs1	-79.3*
Cc1ccc2nc(-c3ccc(NC(=O)CSCC(=O)O)cc3)sc2c1	-196.8*
CCc1c(C)nc2cc(-c3cccc(Br)c3)[nH]n2c1=O	-199.0*
COc1ccc(NC(=O)c2cc3ccccc3cc2O)cc1	-118.6*
O=C(CN1CCCCC1)Nc1nnc(-c2ccccc2)s1	-77.3*
Cc1ccnc(NC(=O)CCc2c[nH]c3ccccc23)c1	-71.5*
CC(=O)N/C(=N\c1nc(C)cc(C)n1)Nc1ccc2ccccc2c1	-166.5*
COc1cc(/C=C/[N+](=O)[O-])ccc1OCc1cccc(C(=O)O)c1	96.8
COc1cccc(CNC(=O)c2nnn(CC(=O)Nc3ccc(Br)cc3)c2N)c1	86.0
Nc1cccc(-c2nc3ccccc3s2)c1	-66.5*
Brc1ccc(-c2nnc(-c3ccccc3Br)o2)cc1	-100.1*
Cc1ccc(NC(=O)C2OCCc3ccccc32)cc1 (stereo not drawn)	-132.8*
COCCSc1nnc(NC(=O)c2ccco2)s1	-80.7*
Cc1cc(/C=C2\SC(=S)N(Cc3ccco3)C2=O)c(C)n1-c1cccnc1	-180.7*
